# Screening results: PubChem, National Center for Advancing Translational Sciences (NCATS)
# Only some compounds are listed: those with a hit (about 12% of all), similar ones and a draw of the others.
# Pf growth 96h – P. falciparum growth inhibition at 96 hour, primary screen for plastid delayed-death inhibitors. P. falciparum luciferase reporter growth, 96 h. Potency, µM (top dose mostly 28.7 µM), inactives show at the top dose activity change, negative = inhibition, actives largely listed as inhibitors. 320,000 compounds, 6.9% hits; also: % is scaled to controls: 0 for no effect and ±100 for the full control effect
#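 Infected RBCs, 2% Hct / 0.05% parasitemia final; luciferase-reporter P. falciparum; cpd 96 h, 37 C, 5% CO2; luciferase detection reagent; luminescence.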
# SARS PLP yeast – blocks SARS-CoV papain-like protease in a yeast assay; S. cerevisiae expressing SARS-CoV PLpro, growth rescue; Potency, µM (highest dose often 32.9 µM), for the others: at the top dose activity, positive = growth rescue, actives largely listed as activators; 330,000 compounds, 0.19% hits; calls by dose curve; also: 0% is about no effect; nearly all actives have a fitted effect of over 55% in size
# Pf growth 48h – P. falciparum growth inhibition at 48 hours (one generation). P. falciparum luciferase growth in erythrocytes, 48 h. Potency, µM (doses to about 28.7 µM), for inactives: at the top dose activity change, negative = inhibition, usual class: inhibitors. AID 504832. 310,000 compounds, 5.9% hits; also: % is scaled to controls: 0 for no effect and ±100 for the full control effect
#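 Luciferase-expressing P. falciparum in infected erythrocytes (2% hematocrit, 0.1% parasitemia final) in RPMI 1640/0.5% Albumax were exposed to compound for 48 hours at 37 C, 5% CO2; growth read as luminescence.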
# Sm TGR block – blocks Schistosoma mansoni thioredoxin glutathione reductase; purified TGR, DTNB reduction, TNB absorbance 405 nm; Potency, µM (highest dose often 114 µM), for inactives: at the top dose activity change, negative = inhibition, most hits filed as inhibitors; 360,000 compounds, 3% hits; AID 485364; also: % is scaled to controls: 0 for no effect and ±100 for the full control effect; nearly all actives have a fitted effect of over 60% in size
#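 First, TGR (20 nM dispensed) and NADPH were mixed with compound. Second, a 15 min room-temperature incubation followed. Third, further NADPH and then DTNB were added to start the reaction. Finally, TNB absorbance was monitored kinetically.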
# * = called active by the depositor; i = inactive; u = inconclusive; x = not tested or not shown; [ ] = another dose, or the depositor's remark. Unless noted, calls follow the shape of the dose curve; as a rule, active = well fitted curve in the direction sought with a large enough effect; inconclusive = small, poorly fitted or top-dose-only effect, or another doubt; inactive = no such curve, though single readings can be large; an effect the other way counts as inactive or inconclusive. Potency is read from the fitted curve at half-maximal effect.
SMILES,Pf growth 96h,SARS PLP yeast,Pf growth 48h,Sm TGR block
COC(=O)[C@@]12CCCN1[C@H](c1ccc(-c3ccc(OC)cc3)c(OC)c1)[C@@H]1C(=O)N(C)C(=O)[C@@H]12,11.7µM*,2.1%,13.1µM*,-26.9%
CCCc1ccc(OCc2nc(-c3ccc(NC(=O)c4cccs4)cc3)no2)cc1,u,-7.5%,1.85µM*,-13.8%
COc1ccc(N2CCN(C(=O)CCc3nnc4ccc(N5CCC(C)CC5)nn34)CC2)cc1,-2.2%,1.6%,-20.2%,-15.4%
Cc1ccc(-c2[nH]c3ccccc3c2SCCNC(=O)c2cc3ccccc3oc2=O)cc1,5.86µM*,1.8%,u,-8.1%
CC(=O)c1c(C)nc2sc3c(=N)n(N)cnc3c2c1-c1ccc(Cl)cc1,13.1µM*,-10.5%,u,1.6%
COC(=O)c1cc(S(=O)(=O)NCCc2ccccc2)c[nH]1,28.2%,0.6%,-3.1%,-11.9%
C#CCOCCOCCOCCNc1nc(N2CCN(C(=O)[C@H](CCCCN)n3cc(CCCC)nn3)CC2)nc(N2CCN(C(=O)[C@H](CCCCN)n3cc(CCC(=O)O)nn3)CC2)n1,60.5%,-0.6%,u,-10.5%
C#CCOCCOCCOCCNc1nc(N2CCN(C(=O)CCCCCCCCCCNC(=O)Cn3cc(C[C@@H](C)O)nn3)CC2)nc(N2CCN(C(=O)CCCCCCCCCCNC(=O)[C@@H](CCC(=O)O)n3cc(CCCCCN)nn3)CC2)n1,u,-0.6%,1.04µM*,-16.9%
CCNC(=O)c1ccc(CSc2ccc(Cl)cc2)cc1,u,-23.6%,4.65µM*,2.5%
Cc1cc(C)nc(NC(=S)NC(=O)c2ccccc2)n1,0.928µM*,1.6%,15.1%,26.7%
CC(=O)c1sc(NC(=O)C=C(C)C)nc1C,x,-0.5%,101.5%,2.3%
COc1ccc(C(C(=O)Nc2ccc(C(C)C)cc2)N(Cc2ccco2)C(=O)CC2NC(=O)NC2=O)cc1 (stereo not drawn),u,0.7%,1.47µM*,-21.8%
COc1ccccc1Nc1nc(N2CCOCC2)nc(N2CCOCC2)n1,10.4µM*,-5.5%,u,3.1%
COc1ccc(C23CC4CC(CC(C4)C2)C3)cc1C(=O)NCCN(C)C,11.7µM*,-4.4%,u,5.3%
COC(=O)C1=CNC=C(C(=O)OC)C1c1cccc(OC)c1,29.5%,3.4%,u,8.1%
CC(NCc1cc(Br)ccc1OCC(=O)NCc1ccccc1)c1ccccc1 (stereo not drawn),u,0.9%,u,x
O=C(CCc1ccccc1)OCCN1CCOCC1,10.4µM*,6.9%,66.7%,8.0%
CC(Sc1nnc(-c2ccc(Cl)cc2Cl)n1Cc1ccccc1)C(=O)Nc1nccs1 (stereo not drawn),9.28µM*,-6.4%,u,11.7%
COc1ccc(CN(C)C(=O)c2ccc3c(=O)n4c(nc3c2)CCC4)cc1,u,-4.3%,-2.2%,-6.6%
COc1ccccc1CNC(=O)CCCn1c(=O)c2ccccc2n(CC(=O)Nc2c(C)cc(C)cc2C)c1=O,x,x,x,0.3%
COc1cccc(CN(C(=O)COc2ccc(C)cc2)C2CCS(=O)(=O)C2)c1 (stereo not drawn),22.5%,3.2%,-3.6%,-2.9%
CCCCC(=O)NC(c1ccc(C(C)C)cc1)c1ccc2cccnc2c1O (stereo not drawn),17.0%,7.08µM*,1.65µM*,6.3%
N#CCC(=O)N/N=C\c1cc(Br)ccc1OC/C=C/c1ccccc1,2.94µM*,1.1%,-7.2%,6.3%
CCN1C(=O)[C@H]2[C@@H](c3ccc(-c4ccccc4)cc3)N[C@@](CC(C)C)(C(=O)OC)[C@H]2C1=O,9.28µM*,2.0%,8.28µM*,u
Cc1ccc(OCCCC(=O)Nc2cc(Cl)ccc2-n2cncn2)cc1,-21.0%,-2.2%,u,-1.8%
SMILES,Pf growth 96h,SARS PLP yeast,Pf growth 48h,Sm TGR block
COc1ccc(S(=O)(=O)N2CCN(C(=O)CNC(=O)c3ccc4c(c3)OCO4)CC2)cc1,0.1%,-0.8%,51.8%,2.3%
Cc1noc(C)c1COc1ccc(C(=O)NCc2ccccn2)cc1,9.28µM*,-2.9%,1.2%,16.8%
CCn1ccc2cc(S(=O)(=O)N3CCCN(C(=O)Nc4ccc(C)cc4)CC3)ccc21,x,x,x,-0.6%
COc1cc(NC(=S)N(C)C)c(OC)cc1Cl,25.3%,0.0%,-9.8%,15.6%
O=c1oc(-c2ccc([N+](=O)[O-])cc2)nc2ccccc12,u,-0.2%,u,0.9%
Cc1nc2ccn(Cc3ccccc3)c(=O)c2cc1C(=O)Nc1ccc(F)cc1Cl,x,x,x,5.2%
CCN1C(=O)S/C(=C/c2ccc(Sc3nc4ccccc4[nH]3)o2)C1=O,9.28µM*,-12.3%,-8.9%,-2.9%
CCOc1ccccc1C1CC(=O)Oc2c1c(=O)n(C)c1ccccc21 (stereo not drawn),x,x,x,9.5%
O=C(CN1CCOCC1)NCCc1ccccc1,10.4µM*,-6.6%,8.4%,-9.4%
Cc1ccccc1N/N=C/c1sc(=O)n(Cc2cccc(C(=O)O)c2)c1Cl,u,-2.6%,u,10µM*
Cn1cc(C(=O)NCc2ccc(F)cc2)c(=O)c2cc(S(=O)(=O)N3CCCCC3)ccc21,-25.1%,-2.9%,14.7µM*,-4.8%
COC(=O)[C@@]12CCCN1[C@H](c1ccc(-c3ccc(OC)cc3)c(OC)c1)[C@H]1C(=O)N(C)C(=O)[C@H]12,u,-1.2%,8.28µM*,u
O=S(=O)(/N=C(\Sc1ccc(Cl)cc1)c1ccccc1)c1ccccc1,3.1%,4.7%,4.7%,25.1µM*
Cc1cccc(CSc2nc3[nH]ncc3c(=O)[nH]2)c1,3.2%,3.6%,21.0%,6.6%
Cc1c(Cl)cccc1NC(=O)CSc1nc(=O)n(Cc2ccccn2)c2c1CCC2,x,x,x,12.8%
CCOc1ccc(N=C2C(=O)N(CN3CCOCC3)c3ccccc32)cc1,13.1µM*,-4.1%,3.8%,0.0%
COc1ccc(NC(=O)COC(=O)C2CC2)c(OC)c1,8.3%,5.4%,22.2%,-0.3%
COc1ccc(C(=O)N(C)Cc2ccccc2F)cc1S(=O)(=O)N1CCCC1,u,1.8%,u,-18.0%
O=c1oc2c(O)cccc2cc1-c1nc2ccccc2[nH]1,-10.9%,-2.2%,183.3%,11.3%
CCC(C(=O)OC)n1nnc2sc(-c3ccccc3)cc2c1=O (stereo not drawn),x,x,x,0.3%
COc1cc(/C=C(/C#N)c2nc3ccccc3[nH]2)ccc1OCc1ccc(C(=O)O)o1,u,-8.2%,u,-3.6%
CC1CN(C(=O)CCC(=O)Nc2cc(F)ccc2F)c2ccccc2S1 (stereo not drawn),x,x,x,2.4%
CC(=O)Nc1cccc(NC(=O)CSc2nn3c(=O)c(C)nnc3s2)c1,5.22µM*,0.7%,9.28µM*,-1.1%
COc1ccc(-c2ccc(CCC(=O)O)n2NC(N)=O)cc1,105.4%,0.1%,138.6%,44.7µM*
O=C(Cn1c(=O)n2ncnc2c2c3c(sc21)CCCC3)c1ccccc1,x,-0.9%,11.7µM*,-17.0%
CCc1nnc(NC(=O)c2nc(S(=O)(=O)Cc3ccccc3)ncc2Cl)s1,0.0%,5.3%,4.1%,31.6µM*
Cc1ccc(S(=O)(=O)c2nnn3c2nc(N2CCOCC2)c2sccc23)cc1C,x,x,x,-1.4%
COc1ccc(CNC(=O)CN2C(=O)c3cccnc3Oc3ccc(C)cc32)cc1,x,x,x,-10.0%
Cc1ccc(C(=O)N/C(=C\c2ccc(-c3cccc([N+](=O)[O-])c3)o2)C(=O)NCCCN2CCOCC2)cc1,u,-4.8%,u,12.4%
CC(=O)c1cc(-c2ccc(F)cc2)n(CCC(=O)NCc2ccc(C)cc2)c1C,x,x,x,-2.1%
